Calls of active or inactive are those of the source.
Assays:
[1] = optical density shifts of acrAB sulA E. coli – strain DRC41, OD650, 48 h, E. coli filamentation inducer project, primary screen (AID 1152); details: higher = more signal, called active from +8 up or from −8 down;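 also: E. coli MC1000 strain DRC41 lacking acrAB efflux pump and sulA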
[2] = probe aLefty1 binding on compound microarray – biochemical, small-molecule microarray, 635/667 nm fluorescence, primary screen (AID 1153); details: higher = more signal;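 also: score merges spot fluorescence with signal-to-noise ratio from the scanned slide images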
[3] = plasmodial surface anion channel blockers, osmotic lysis – cell-based, P. falciparum Indochina, OD700, 1 h, primary screen (AID 1154); details: P. falciparum Indochina infected RBC osmotic lysis, higher = more signal, called active from +8 up or from −8 down
[4] = plasmodial surface anion channel blockers, osmotic lysis – cell-based, P. falciparum Indochina, OD700, 2 h, primary screen (AID 1155);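 also: lysis reports solute entry through the parasite surface anion channel PSAC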; details: P. falciparum Indochina infected erythrocytes, higher = more signal, called active from +8 up or from −8 down
[5] = changes in parasitized red cell lysis, either direction – P. falciparum Indochina, OD700, 3 h, PSAC antagonist project, primary screen (AID 1156); details: P. falciparum-infected erythrocytes, osmotic lysis, higher = more signal, called active from +8 up or from −8 down
[6] = plasmodial surface anion channel blockers, osmotic lysis – cell-based, P. falciparum Indochina, OD700, 18 h, primary screen (AID 1157); details: P. falciparum Indochina infected erythrocytes, osmotic lysis OD700, 18 h; higher = more signal, called active from +8 up or from −8 down
[7] = S6 kinase pathway phospho-S6 level changes – cell-based, A549, cytoblot, luminescence, serum-stimulated, primary screen (AID 1158); details: 5 h, higher = more signal;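 also: serum-stimulated A549 lung adenocarcinoma cells; signal is phosphorylated S6 detected by cytoblot immunostaining with HRP secondary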
[8] = molecular target: NADPH oxidase 2 (Homo sapiens) (UniProt P04839); assay: compounds shifting NOX2 Amplex Red fluorescence – cell-based, HEK293-NOX2, PMA-stimulated, NOX inhibitor project, primary screen (AID 1159); details: 45 min, higher = more signal, called active from +8 up or from −8 down; also: test concentration not given here
NADPH oxidase 2 (Homo sapiens), sequence (P04839 whole entry, looked up): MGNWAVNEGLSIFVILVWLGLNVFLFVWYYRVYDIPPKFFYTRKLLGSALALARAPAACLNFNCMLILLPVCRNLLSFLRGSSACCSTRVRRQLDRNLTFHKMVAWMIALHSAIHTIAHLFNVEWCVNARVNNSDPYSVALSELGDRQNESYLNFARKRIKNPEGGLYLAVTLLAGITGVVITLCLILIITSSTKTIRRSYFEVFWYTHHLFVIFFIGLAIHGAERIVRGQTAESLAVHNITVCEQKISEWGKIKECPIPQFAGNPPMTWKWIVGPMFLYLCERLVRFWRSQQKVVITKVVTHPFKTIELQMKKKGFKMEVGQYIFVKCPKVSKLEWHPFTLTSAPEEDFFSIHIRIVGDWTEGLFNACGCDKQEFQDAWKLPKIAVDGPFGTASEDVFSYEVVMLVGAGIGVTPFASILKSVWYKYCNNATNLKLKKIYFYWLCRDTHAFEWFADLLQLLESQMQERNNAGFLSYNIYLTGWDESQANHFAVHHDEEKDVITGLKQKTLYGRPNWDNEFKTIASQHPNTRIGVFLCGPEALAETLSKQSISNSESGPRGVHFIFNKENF

[9] = molecular target: NADPH oxidase 4 (Homo sapiens) (UniProt Q9NPH5); assay: compounds shifting NOX4 Amplex Red fluorescence – cell-based, HEK293-NOX4, tetracycline-induced, NOX inhibitor project, primary screen (AID 1160); details: HEK293-NOX4, Amplex Red H2O2 fluorescence, 45 min; higher = more signal, called active from +8 up or from −8 down
NADPH oxidase 4 (Homo sapiens), sequence (Q9NPH5 whole entry, looked up): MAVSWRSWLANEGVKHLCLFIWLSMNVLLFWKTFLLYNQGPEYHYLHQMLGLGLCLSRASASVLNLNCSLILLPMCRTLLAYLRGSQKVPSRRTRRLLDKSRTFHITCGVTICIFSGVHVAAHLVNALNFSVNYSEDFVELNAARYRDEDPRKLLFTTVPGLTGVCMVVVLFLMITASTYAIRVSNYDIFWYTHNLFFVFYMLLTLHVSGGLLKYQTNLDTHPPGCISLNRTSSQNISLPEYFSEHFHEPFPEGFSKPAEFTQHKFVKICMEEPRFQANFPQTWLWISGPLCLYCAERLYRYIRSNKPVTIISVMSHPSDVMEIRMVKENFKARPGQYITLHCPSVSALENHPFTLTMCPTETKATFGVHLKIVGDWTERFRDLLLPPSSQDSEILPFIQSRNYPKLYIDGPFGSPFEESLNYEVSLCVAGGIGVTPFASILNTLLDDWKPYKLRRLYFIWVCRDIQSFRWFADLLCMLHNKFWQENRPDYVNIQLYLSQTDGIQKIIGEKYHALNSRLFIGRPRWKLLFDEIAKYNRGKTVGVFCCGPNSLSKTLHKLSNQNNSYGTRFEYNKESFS

[10] = molecular target: NADPH oxidase 5 (Homo sapiens) (UniProt Q96PH1); assay: compounds shifting NOX5 Amplex Red fluorescence – cell-based, HEK293-NOX5, NOX inhibitor project, primary screen (AID 1161); details: HEK293-NOX5, ionomycin, 45 min, higher = more signal
NADPH oxidase 5 (Homo sapiens), sequence (Q96PH1 whole entry, looked up): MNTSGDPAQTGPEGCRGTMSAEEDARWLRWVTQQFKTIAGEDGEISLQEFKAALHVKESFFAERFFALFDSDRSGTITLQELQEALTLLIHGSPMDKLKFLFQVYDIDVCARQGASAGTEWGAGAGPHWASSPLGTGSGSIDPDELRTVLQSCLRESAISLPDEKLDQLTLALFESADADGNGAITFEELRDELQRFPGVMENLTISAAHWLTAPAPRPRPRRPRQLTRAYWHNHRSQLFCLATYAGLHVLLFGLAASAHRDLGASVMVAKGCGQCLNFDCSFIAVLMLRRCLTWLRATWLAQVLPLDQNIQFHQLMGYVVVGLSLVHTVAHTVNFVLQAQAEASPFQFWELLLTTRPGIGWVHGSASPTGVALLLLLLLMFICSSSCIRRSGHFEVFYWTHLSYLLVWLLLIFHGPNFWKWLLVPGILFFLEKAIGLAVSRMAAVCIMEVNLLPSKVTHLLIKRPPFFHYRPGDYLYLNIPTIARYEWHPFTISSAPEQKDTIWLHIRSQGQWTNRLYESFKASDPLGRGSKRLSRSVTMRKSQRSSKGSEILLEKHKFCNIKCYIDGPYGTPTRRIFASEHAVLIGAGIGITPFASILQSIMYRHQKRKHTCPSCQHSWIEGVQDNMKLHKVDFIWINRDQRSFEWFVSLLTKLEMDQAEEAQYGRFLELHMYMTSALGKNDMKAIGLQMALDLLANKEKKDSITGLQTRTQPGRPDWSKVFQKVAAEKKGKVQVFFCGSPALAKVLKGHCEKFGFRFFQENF

[11] = compound effects on lung adenocarcinoma cell viability – A549, calcein-AM fluorescence, 48 h, basal, profiling panel (AID 1162); details: higher = more signal; also: test concentration not given here
[12] = compound effects on differentiated 3T3-L1 adipocyte viability – cell-based, 3T3-L1 adipocytes, calcein-AM fluorescence, 48 h, basal, profiling panel (AID 1163); details: 3T3-L1 adipocytes viability, higher = more signal; also: test concentration not given here
[13] = compound effects on hepatocellular carcinoma cell viability – HepG2, calcein-AM fluorescence, 48 h, basal, profiling panel (AID 1164); details: higher = more signal; also: test concentration not given here
[14] = compound effects on multiple myeloma cell viability – MM1S, calcein-AM fluorescence, 48 h, basal, profiling panel (AID 1165); details: higher = more signal;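 also: viability of MM1S multiple myeloma cells under basal unstimulated conditions; test concentration not given here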
[15] = calcein-AM signal in unstimulated myeloma cells – cell-based, calcein-AM fluorescence, 48 h, PK04 Diversity Set, profiling panel (AID 1166); details: RPMI8226 myeloma viability, higher = more signal;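 also: cells grown under basal conditions without added stimulus; test concentration not given here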
[16] = JC-1 mitochondrial signal, unstimulated HepG2 cells – cell-based, JC-1 fluorescence, 24 h, 100 nL compound, profiling panel (AID 1167); details: HepG2 mitochondrial potential, higher = more signal; also: test concentration not given here
[17] = JC-1 mitochondrial signal, unstimulated adipocytes – cell-based, JC-1 fluorescence, 3T3-L1 adipocytes, 24 h, 100 nL compound, profiling panel (AID 1168); details: JC-1 mitochondrial fluorescence, higher = more signal, called active from +8 up or from −8 down; also: test concentration not given here
[18] = JC-1 mitochondrial signal, unstimulated myeloma cells – cell-based, JC-1 fluorescence, RPMI8226, 24 h, 100 nL compound, profiling panel (AID 1169); details: JC-1 mitochondrial potential fluorescence, higher = more signal; also: test concentration not given here
[19] = JC-1 mitochondrial signal, unstimulated MM1S myeloma – cell-based, JC-1 fluorescence, 24 h, 100 nL compound, profiling panel (AID 1170); details: MM1S mitochondrial potential, higher = more signal; also: test concentration not given here
[20] = resazurin metabolic signal in A549 cells – cell-based, resazurin fluorescence, 24 h, PK04 Diversity Set, profiling panel (AID 1171); details: A549 viability, higher = more signal, called active from +8 up or from −8 down; also: test concentration not given here

| Compound | z-score [1] | composite z-score [2] | z-score [3] | z-score [4] | z-score [5] | z-score [6] | z-score [7] | z-score [8] | z-score [9] | z-score [10] | z-score [11] | z-score [12] | z-score [13] | z-score [14] | z-score [15] | z-score [16] | z-score [17] | z-score [18] | z-score [19] | z-score [20] |
| --- | --- | --- | --- | --- | --- | --- | --- | --- | --- | --- | --- | --- | --- | --- | --- | --- | --- | --- | --- | --- |
| COc1ccc([Si](C)(C)[C@@H]2[C@@H](CCn3cc([C@H](O)c4ccccc4)nn3)O[C@]3(C(=O)N(Cc4cccc(N5CCOC5=O)c4)c4ccccc43)[C@H]2C)cc1 | 1 (inactive) | -0.328 | 26.3 (active) | 12.8 (active) | 1.33 (inactive) | 1.68 (inactive) | 0.324 | -0.662 (inactive) | 2.29 (inactive) | 1.84 | 1.6 | -0.392 | 1.31 | -2.15 | 0.274 | 1.84 | 2.73 (inactive) | -0.671 | -0.0958 | 0.181 (inactive) |
| C=C[C@@H](COC(C)=O)N(Cc1ccc([N+](=O)[O-])cc1)S(=O)(=O)c1ccc(Br)cc1 | 2 (inactive) | 0.0012 | 7.66 (inactive) | 0.824 (inactive) | 2.31 (inactive) | 0.79 (inactive) | 0.354 | 0.495 (inactive) | 0.851 (inactive) | -0.559 | 1.97 | -0.306 | 0.452 | 1.3 | 0.647 | 0.64 | 0.0569 (inactive) | 0.667 | 0.198 | 2.05 (inactive) |
| [N-]=[N+]=NCc1ccccc1[C@@H]1OC(c2ccc(OCCCO)cc2)=N[C@]1(Cc1ccccc1)C(=O)N1CCCCC1 | 1.22 (inactive) | 0.33 | 21.5 (active) | 4.66 (inactive) | 1.78 (inactive) | 1.3 (inactive) | -0.205 | -0.84 (inactive) | 0.453 (inactive) | -1.26 | 0.251 | 0.445 | 0.525 | -0.604 | -3.3 | -0.227 | 0.467 (inactive) | -1.23 | -0.354 | 0.583 (inactive) |
| COC(=O)C(CC#Cc1ccc2c(c1)[C@]1(C(=O)N2)[C@H](C(=O)NC[C@H](O)c2ccccc2)[C@H]2C(=O)O[C@H](c3ccccc3)[C@H](c3ccccc3)N2[C@@H]1c1ccc(OCCO)cc1)C(=O)OC | -0.658 (inactive) | 1.78 | 5.95 (inactive) | 2.11 (inactive) | 0.0313 (inactive) | 1.1 (inactive) | 0.161 | 1.39 (inactive) | 0.865 (inactive) | 1.41 | 1.07 | 0.55 | 0.0255 | -1.17 | 0.0736 | -1.06 | 1.04 (inactive) | -0.94 | -1.15 | 0.199 (inactive) |
| COCC(=C=CC[C@@H](O)c1ccc(CO)o1)CCO | 2.61 (inactive) | -0.205 | 1.6 (inactive) | -0.908 (inactive) | -0.949 (inactive) | -1.11 (inactive) | 3.11 | -1.84 (inactive) | -0.922 (inactive) | -1.06 | 2.82 | 1.72 | 0.783 | 0.178 | 1.94 | 0.281 | -0.24 (inactive) | 0.824 | -1.08 | 0.559 (inactive) |
| O=C1[C@]2(CO)C=C(Br)[C@@H](C[C@@H]2c2ccccc2)[C@@]12CO2 | 0.168 (inactive) | -0.188 | 0.0883 (inactive) | 0.0579 (inactive) | -0.533 (inactive) | -0.187 (inactive) | -0.364 | 0.538 (inactive) | 0.662 (inactive) | -0.211 | -0.425 | 0.364 | -0.421 | -2.22 | -2.68 | -1.66 | -0.435 (inactive) | 0.278 | -1.14 | 0.359 (inactive) |
| CC(C)N1CC=CC23O[C@@H]4C=CCOC(=O)[C@@H]4[C@H]2C(=O)N(CCO)[C@@H]3C1=O (stereo not given in full) | 0.759 (inactive) | -0.0559 | -0.0173 (inactive) | 0.257 (inactive) | -0.288 (inactive) | 0.6 (inactive) | 0.121 | 0.603 (inactive) | 0.865 (inactive) | 0.913 | -0.237 | 0.253 | -0.166 | 1.07 | -0.761 | -0.38 | 0.0611 (inactive) | 0.223 | -0.797 | 0.336 (inactive) |
| CCOC(=O)C1=C[C@@H](C(C)C)N(S(=O)(=O)c2ccc(C)cc2)[C@H]1c1ccc(C(C)C)cc1 | -0.39 (inactive) | 0.262 | 0.431 (inactive) | 0.749 (inactive) | 0.4 (inactive) | 0.367 (inactive) | -0.234 | -0.5 (inactive) | -0.195 (inactive) | -0.151 | 0.012 | 0.256 | -0.493 | -0.955 | -2.18 | 7.47 | -0.0264 (inactive) | -0.0684 | -0.776 | 3.1 (inactive) |
| COC(=O)[C@@]1(Cc2ccc(OC)cc2)[C@H]2c3cc(C(=O)N(C)C)n(Cc4c(OC)[nH]cc(C)c4=O)c3C[C@H]2CN1C(=O)c1ccccc1 | -0.348 (inactive) | 0.276 | 0.275 (inactive) | -0.997 (inactive) | -0.456 (inactive) | -2.25 (inactive) | 2.46 | 0.689 (inactive) | -0.265 (inactive) | -3.64 | 0.249 | -0.0161 | 1.17 | 0.685 | 1.13 | 1.95 | 0.274 (inactive) | -0.213 | -1.65 | -1.52 (inactive) |

— PubChem BioAssay
